Laboratory results published in PubChem BioAssay (EPA / NIEHS).
“And” between values parts separate entries of the source, which are not always exact repeats. Identical values can stand only once. The source made the active and inactive calls. The calls were made as follows: active = hit-call score of the fitted dose curve at least 0.9, where 1 is the maximum; inactive = score below 0.9.

Test: BSK_3C_Vis: BioMAP Diversity Plus: 3C Assay for Morphology Visualization (AID 2283025);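 also: fitted both ways so gain or loss versus DMSO counts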
Settings: primary human endothelial cells (HUVEC)
Protocol: BSK_3C is a cell-based, multiplexed-readout assay that uses umbilical vein endothelium, a human vascular primary cell, with measurements taken at 24 hours after chemical dosing in a 96-well plate.BSK_3C_Vis is an assay component measured in the BSK_3C assay. It measures NA related to cell morphology using light microscopy technology.Data from the assay component BSK_3C_Vis was analyzed into 1 assay endpoint. This assay endpoint, BSK_3C_Vis, was analyzed with bidirectional fitting relative to DMSO as the negative control and baseline of activity. Using a type of morphology reporter, gain or loss-of-signal activity can be used to understand changes in the background control. Furthermore, this assay endpoint can be referred to as a secondary readout, because this assay has produced multiple assay endpoints where this one serves a background control function. To generalize the intended target to other relatable targets, this assay endpoint is annotated to the cell morphology intended target family, where the subfamily is cell conformation.
The levels of cell surface (or secreted, indicated by the prefix "s") biomarker endpoints were measured by ELISA. Overt cytotoxicity to cells in confluent adherent cultures (all systems other than the BT system) was assessed by measuring total protein levels using sulforhodamine B (SRB) staining in parallel cultures at the time of biomarker measurements, indicated as SRB endpoints. For proliferation assays for adherent cell types, individual cell types are cultured at sub-confluence and relative cell numbers quantified by SRB staining at time points optimized for each system (48 h: 3C and CASM3C systems; 72 h: BT and HDF3CGF systems; 96 h: SAg system). SRB was performed by staining cells with 0.1% SRB after fixation with 10% TCA and reading wells at 560 nm.Viability and proliferation of PBMC (T cells) was quantified by Alamar Blue reduction for the SAg and BT systems. For PBMC viability (referred to as PBMC Cytotoxicity within the assay endpoint names), cells were plated (75,000/well in a 96-well plate) and then chemical samples added for 1 h before addition of activators, SEB and TSST-1 (20 ng/mL final concentration each). Cells were incubated for 90 h. Then, Alamar Blue (20 uL/well) (Invitrogen, Cat DAL1100) was added for 6 h, and the plates were read with a fluorescence microplate reader at 546/580 nm (excitation/emission). For PBMC proliferation, cells were plated and activated as above but incubated for only 16 h prior to addition of Alamar Blue. Plates were read after 6 h.
With `c1ccc(Sc2ccccc2)cc1` the AC50 was 37.8 µM (active). For `c1ccc2c(c1)-c1ccc3ccc4cccc5cc-2c1c3c45`, the AC50 was 4.52 µM (active). For `CCOC(=O)C=Cc1ccccc1`, the outcome was “inactive”. In the case of `CCOC(=O)CCCCCCCCC(=O)OCC`, the outcome is reported as “inactive”. For `C#C[C@]1(O)CC[C@H]2[C@@H]3CCc4cc(O)ccc4[C@H]3CC[C@@]21C`, the AC50 was 9.8 µM (active). For `CC(C)Cc1ccc(C(C)C(=O)O)cc1` (stereo unspecified), the outcome was “inactive”. For `CC1=CC(C)C(C=O)C(C)C1` (stereo unspecified) (tested in a mixture with another compound), the outcome was “inactive”. With `CC(=O)OCC=C(C)CCC=C(C)CCC=C(C)C` the outcome was “inactive”. With `Nc1ccc(N)c([N+](=O)[O-])c1` the outcome was “inactive”. With `CC(=O)CCC=C(C)CCC=C(C)C` the outcome was “inactive”. For `CC=CC(=O)C1=C(C)C=CCC1(C)C`, the outcome was “inactive”. For `CCCCCCCC1CCCC1=O` (stereo unspecified), the AC50 was 37.8 µM (active). With `CCC(=O)OCC=Cc1ccccc1` the outcome was “inactive”. For `C=C(C)C(N)=O`, the outcome was “inactive”. In the case of `OCCN1CCOCC1`, the outcome is reported as “inactive”. In the case of `CCCCCCCCCCCCS`, the AC50 is reported as 20 µM (active). With `COc1ccccc1NC(=O)CC(C)=O` the outcome was “inactive”. With `C[C@]12CC[C@@H]3c4ccc(O)cc4CC[C@H]3[C@@H]1CC[C@@H]2O` the AC50 was 13.7 µM (active). For `O=C1OC2(c3ccc(O)cc3Oc3cc(O)ccc32)c2ccccc21`, the outcome was “inactive”. With `CCCCCCCCCC(=O)OCC` the AC50 was 14.1 µM (active). In the case of `C=CC(=O)OCC(CO)(COC(=O)C=C)COC(=O)C=C`, the AC50 is reported as 0.174 µM (active). For `CC1(C)[C@H](C=C(Cl)Cl)[C@H]1C(=O)OCc1cccc(Oc2ccccc2)c1`, the outcome was “inactive”. For `CC(C)(C)c1cccc(O)c1`, the outcome was “inactive”. With `C=C1CC/C=C(\C)CC[C@@H]2[C@@H]1CC2(C)C` the AC50 was 14.5 µM (active). With `O=S1(=O)CC(Cl)(Cl)C(Cl)(Cl)C1` the AC50 was 20 µM (active). With `CC/C(=C(\c1ccccc1)c1ccc(OCCN(C)C)cc1)c1ccccc1` the AC50 was 4.76 µM (active) and 5.36 µM (active). For `O=C(c1ccc(OCCN2CCCCC2)cc1)c1c(-c2ccc(O)cc2)sc2cc(O)ccc12`, the AC50 was 22.3 µM (active). With `CC(=O)OC(C)(C)C1CC=C(C)CC1` (stereo unspecified) the AC50 was 38.9 µM (active). For `CCCCOCCOCCO`, the outcome was “inactive”. For `NC(=O)c1c(Cl)cccc1Cl`, the outcome was “inactive”. With `COC(=O)c1ccc(C(=O)OC)cc1` the outcome was “inactive”.
